# PP5 primary: inhibitors of human protein phosphatase 5 (PP5) | inhibition, % at 6.7 µM | purified PP5c, OMFP substrate fluorescence | AID 1987 | P53041 | 0.18% of 320,000 active;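 active = inhibition above the campaign's mean inhibition across all tested compounds plus 3 SD, cut at about 9.5% in these data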;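 also: 0% = DMSO only and 100% = 100 µM cantharidin control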
# pPAFAH FP inh: pPAFAH (human) enzyme inhibition. recombinant pPAFAH, FP-rhodamine probe fluorescence polarization. inhibition, % at 3.39 µM. 1.5% of 330,000 active. AID 463082;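 active = inhibition above the mean inhibition across the screen plus 3 SD, cut at about 25% in these data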;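 also: inhibitors block binding of the rhodamine activity-based probe so polarization drops; 0% = enzyme with DMSO and 100% = wells lacking pPAFAH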
# PAFAH1B3 inh: inhibitors of human PAFAH1B3 | inhibition, % at 3.39 µM | 0.28% of 340,000 active | recombinant PAFAH1B3, FP-rhodamine probe, fluorescence polarization | AID 492972;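 active = inhibition above the screen-wide average of all tested compounds plus 3 SD, cut at about 25% in these data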;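 also: 0% = enzyme with DMSO only and 100% = wells lacking PAFAH1B3 protein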
# PP1 inh: PP1-alpha (human) inhibition in PP5 counter-screen; P62136; purified PP1alpha, OMFP fluorescence; inhibition, % at 6.7 µM; 0.9% of 320,000 active;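 active = inhibition above the mean inhibition of all tested compounds plus 3 SD, computed separately for each screening campaign, cut at about 15% in these data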
# Target sequence (P62136 whole entry, looked up): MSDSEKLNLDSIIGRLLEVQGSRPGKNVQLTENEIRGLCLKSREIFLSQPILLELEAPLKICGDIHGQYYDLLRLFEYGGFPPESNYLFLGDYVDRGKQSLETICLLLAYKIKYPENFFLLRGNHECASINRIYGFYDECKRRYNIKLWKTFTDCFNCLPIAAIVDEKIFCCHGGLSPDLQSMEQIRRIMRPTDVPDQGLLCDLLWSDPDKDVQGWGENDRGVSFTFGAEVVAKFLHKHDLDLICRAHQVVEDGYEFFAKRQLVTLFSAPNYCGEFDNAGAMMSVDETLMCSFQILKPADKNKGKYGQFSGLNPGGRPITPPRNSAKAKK
# PAFAH2 FP inh: PAFAH2 (human) inhibition. AID 492956. Q99487. 0.99% of 340,000 active. inhibition, % at 3.39 µM. recombinant PAFAH2, FP-rhodamine activity probe, fluorescence polarization;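 active = inhibition above the mean over all tested compounds plus 3 SD, cut at about 30% in these data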;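 also: inhibitors block probe labeling of enzyme so polarization drops; 0% = enzyme with DMSO and 100% = wells lacking PAFAH2 protein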
# PAFAH1B2 FP inh: blocks human PAF acetylhydrolase 1b catalytic subunit 2. P68402. recombinant PAFAH1B2, FP-rhodamine activity probe, fluorescence polarization. inhibition, % at 3.39 µM. 1.2% of 340,000 active;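 active = inhibition above the mean of all tested compounds plus 3 SD, cut at about 24% in these data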;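 also: 0% = enzyme with DMSO and 100% = wells lacking PAFAH1B2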
# Target sequence (P68402 whole entry, looked up): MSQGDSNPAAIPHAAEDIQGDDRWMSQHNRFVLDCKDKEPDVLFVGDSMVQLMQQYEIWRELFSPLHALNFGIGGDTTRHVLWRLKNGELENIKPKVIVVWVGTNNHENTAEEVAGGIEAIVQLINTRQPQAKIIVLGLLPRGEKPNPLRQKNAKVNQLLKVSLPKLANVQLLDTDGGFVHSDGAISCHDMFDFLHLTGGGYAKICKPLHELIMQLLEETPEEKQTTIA
# PP1 confirm: confirmation of human PP1 phosphatase inhibitors | inhibition, % at 6.7 µM | 52% of 1,900 active | shares compounds with PP1 inh | AID 2358 | purified PP1alpha, OMFP substrate fluorescence;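 active = mean PP1 inhibition above a set limit taken from the earlier primary screen, cut at about 15% in these data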
# PP5 inh counter: counter-screen for PP1 inhibitors: human PP5 phosphatase inhibition; purified PP5c, OMFP fluorescence; 4% of 1,900 active; inhibition, % at 6.7 µM; shares compounds with PP1 inh;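 active = mean PP5 inhibition over triplicate wells above about 9.5% taken from the earlier PP1 screen, limit read from the data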
# pPAFAH FP conf: pPAFAH (human) inhibition, confirmed | shares compounds with pPAFAH FP inh | recombinant pPAFAH, FP-Rh probe fluorescence polarization | inhibition, % at 3.39 µM | 72% of 2,300 active;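 active = mean inhibition of the triplicate above the hit cutoff set for the earlier primary screen, cut at about 25% in these data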;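 also: 0% = enzyme with DMSO and 100% = wells lacking pPAFAH enzyme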
# Starred values were filed as active, the others as inactive; · = no result shown; ! = not active in a repeat. This is a sample that favours compounds with a hit; in the whole collection about 3.4% have one here.
SMILES,PP5 primary,pPAFAH FP inh,PAFAH1B3 inh,PP1 inh,PAFAH2 FP inh,PAFAH1B2 FP inh,PP1 confirm,PP5 inh counter,pPAFAH FP conf
O=C(Cc1cccc2ccccc12)N/N=C/c1ccc(O)c([N+](=O)[O-])c1,-1,6,3,-3,4,1,·,·,·
C=CCn1c(SCC(=O)c2cccs2)nnc1-c1cccc(OC)c1,-2,10,-9,-5,-3,-3,·,·,·
O=C(O)CSCC(=O)N(Cc1ccccc1)c1nc(-c2ccccc2)c(-c2ccccc2)s1,6,54*,3,26*,-6,23,19*,-1,54*
CC(C)=CCc1c(O)cc2oc3c(CC=C(C)C)c(O)c(O)c(CC=C(C)C)c3c(=O)c2c1O,4,59*,30*,39*,-16,11,33*,0,56*
CCCCCCCC/C=C\CCCCCCCC(=O)NCCc1ccc(O)c(O)c1,15*,70*,12,16*,-27,8,8,2,62*
COc1ccc(C2=NN(C(=O)CCC(=O)O)C(c3ccc([N+](=O)[O-])cc3)C2)cc1 (stereo not drawn),·,·,6,·,4,3,·,·,·
N#Cc1c(N)n(-c2ccc(O)cc2)c2nc3ccccc3nc12,4,-3,2,-2,0,0,·,·,·
O=C1C(Cl)=C(NCc2cccnc2)C(=O)c2ccccc21,2,2,19,-1,7,8,·,·,·
CC(C)c1[nH]nc2c1C(c1ccco1)C(C#N)=C(N)O2 (stereo not drawn),-1,3,7,-5,-4,-2,·,·,·
Nc1nc(-c2ccco2)cs1,0,8,10,-2,-1,6,·,·,·
Cc1ccc(C(NC(=O)C(C)C)c2cc([N+](=O)[O-])c3cccnc3c2O)cc1 (stereo not drawn),5,54*,17,26*,17,5,20*,-1,74*
CC(C)C(=O)NC(c1cccs1)c1cc([N+](=O)[O-])c2cccnc2c1O (stereo not drawn),1,84*,6,26*,-4,-5,16*,8,79*
COC(=O)c1c(NC(=O)/C=C/c2ccco2)sc2c1CCC2,-1,4,2,-4,-4,-3,·,·,·
O=C(CCC(=O)NCCCc1ccccc1)NCCCc1ccccc1,2,10,0,0,6,9,·,·,·
CC1=C(C(=O)OCc2ccccc2)C(c2ccc(-c3ccccc3)cc2)NC(=O)N1CCCCCC(=O)O (stereo not drawn),-1,46*,4,19*,11,4,3,-4,41*
Cc1cc(C)cc(OCC(=O)Nc2ccc(N3CCCC3)cc2)c1,0,36*,3,19*,8,-2,-9,-2,30*
O=C(Cn1cc([N+](=O)[O-])cn1)N1CCCc2ccccc21,-1,3,-3,7,3,5,·,·,·
Cc1ccccc1C(=O)Nc1cccc(C(=O)N/N=C/c2cc(Cl)cc([N+](=O)[O-])c2O)c1,2,38*,-9,19*,6,3,18*,-4,42*
COc1cccc(C(=O)C2CCCN(C(=O)c3ccc(C#CC(C)(C)O)cc3)C2)c1 (stereo not drawn),-5,13,9,10,-6,1,·,·,·
Cn1c(O)c(C2=c3ccccc3=NC2=O)[nH]c1=S,4,-1,-8,6,4,-3,·,·,·
C=CCn1c(SCC(=O)NCc2ccc3c(c2)OCO3)nnc1-c1cccnc1,-2,4,1,-5,8,4,·,·,·
O=c1c(O)cccc2cc(O)c(O)c(O)c12,2,94*,42*,21*,87*,35*,14,-3,88*
CC(C)(C)c1ccc(OCC(=O)N/N=C/c2cc(Br)ccc2OC(=O)c2ccco2)cc1,0,2,5,-4,0,9,·,·,·
CCN(CC(=O)Nc1c(F)cccc1F)C(=O)CNC(=O)c1ccc2c(c1)OCO2,1,3,2,4,-4,4,·,·,·
COc1cccc(NC(=O)c2ccc3c(c2)CCN3S(C)(=O)=O)c1,0,0,4,0,-2,-3,·,·,·
SMILES,PP5 primary,pPAFAH FP inh,PAFAH1B3 inh,PP1 inh,PAFAH2 FP inh,PAFAH1B2 FP inh,PP1 confirm,PP5 inh counter,pPAFAH FP conf
O=C(Nc1cccc(S(=O)(=O)NC2=NCCC2)c1)c1cc(-c2ccco2)nc2ccccc12,1,43*,8,26*,4,0,6,-5,22
O=C1C=C(O)c2c(O)cc(O)c(O)c2C1=O,4,85*,40*,57*,45*,19,37*,-7,52*
COc1ccc(-n2cccc2/C=C2\C(=N)N3N=C(c4ccco4)SC3=NC2=O)cc1,4,47*,-7,38*,27,0,30*,-1,63*
CC1=Nc2nc(N3CCCCC3)c(C#N)c3c4c(nc(c23)N1)N(c1ccc(C(C)C)cc1)C(=O)C4,1,63*,11,20*,10,6,16*,-1,29*
CCCNC(=O)NC(=O)CSc1nc(C)cs1,3,2,10,-6,6,5,·,·,·
CC(C)NS(=O)(=O)c1ccc(OCC(=O)N2CCN(c3ccccc3)CC2)cc1,-1,9,-8,-3,6,-4,·,·,·
Cc1ccc(NC(=O)COc2cccc(/C=C3\SC(=S)N(CCC(=O)O)C3=O)c2)cc1Cl,1,40*,1,39*,6,5,14,4,27*
Cc1ccc(C)c(Cn2nnc3c(=O)[nH]c(C4CCN(S(=O)(=O)c5ccc(S(=O)(=O)NC6CC6)cc5)CC4)nc32)c1,5,42*,-13,18*,-29,-6,15*,5,47*
Oc1ccc(/C=N/Nc2ccc(Cl)nn2)c(O)c1O,2,57*,16,18*,29,1,38*,-6,12
O=c1cc(-c2ccc(C3CCCCC3)cc2)[nH][nH]1,3,35*,6,18*,9,15,-2,-4,5
O=C(Cn1ccccc1=O)Nc1ccc(Cl)c(S(=O)(=O)N2CCCCC2)c1,2,2,0,-3,12,-1,·,·,·
N[C@@H](Cc1cc(I)c(Oc2ccc(O)c(I)c2)c(I)c1)C(=O)O,1,69*!,3,28*!,27,7,15,-6,71*
N=C1/C(=C\c2ccc(-c3cccc(C(=O)O)c3)o2)C(=O)N=C2SC=C(c3ccccc3)N12,1,55*,29*,45*,35*,31*,32*,-2,49*
